The text below walks through data of PubChem BioAssay AID602336 (NMMLSC, 2012).

The other results are listed elsewhere or left out. A number with no mark means an inactive call. Rule as the data show it: active = inhibition above about 25%; inactive = the rest.

As a reminder, the inhibition is the change of the read-out against control, counted positive when it falls.

In the experiment the test system is Botulinum neurotoxin type F light chain protease (Clostridium botulinum). As to the kind of experiment: inhibition of botulinum toxin F LC protease – biochemical, flow cytometry, cherry pick 2, confirmation (AID 602336). The settings on record: multiplex microsphere protease cleavage assay, at 10 µM, stronger effect = higher value. (In general: A flow cytometer gives signals particle by particle.)
As to `O=C(CN1CCN(c2ccccc2O)CC1)NC(=O)NCc1ccccc1`, the inhibition was -4.3%. Under `O=C(OCC(=O)c1c[nH]c2ccccc12)c1cccc(O)c1` stands -3.8%.

For `Cc1ccc(CNC(=O)c2cccc3c2C(=O)c2ccc(N4CCC(C)CC4)cc2S3(=O)=O)cc1`, the inhibition was 6.1%.

Turning to `COc1ccc(-c2cc3c(c4c2ccn4C)C2CCC3C2)cn1` (stereo not drawn), the inhibition was 4.4%. Under `Cc1cc2ccccc2n1CCNC(=O)COc1ccc2ccccc2c1` stands -12.9%; under `Cc1cc2cc(CNC(=O)c3ccc(S(=O)(=O)N4CCOCC4)cc3)ccc2[nH]1`, -10.8%; under `CCOc1ncccc1C(=O)OCC(=O)c1c[nH]c2ccccc12`, 3%. The result for `CC(=O)OCCN(CCCn1c(-c2ccncc2)nc2ccccc21)c1nc(-c2ccc(C)cc2)cs1` reads 4%.
